Sampled rows, rich in hits. Any-hit rate of the full collection: about 2.5%.
PHOSPHO1 inh = PHOSPHO1 (human) inhibition; AID 1565; actives 1.1% (n = 290,000); inhibition, % at 13.3 µM; recombinant PHOSPHO1, absorbance phosphatase assay; in the data active = inhibition above about 60%
M18AAP inhibitor = blocks P. falciparum M18 aspartyl aminopeptidase; recombinant PfM18AAP, H-Glu-NHMec fluorogenic cleavage; inhibition, % at 7.35 µM; actives 1.2% (n = 290,000); AID 1822;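 active = inhibition above the campaign mean inhibition over all tested compounds plus 3 SD, cut at about 28% in these data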;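 also: 0% = plate median of test compound wells and 100% = 2 mM ZnCl2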
p97 ATPase inh = blocks human p97 ATPase activity. P55072. recombinant p97 ATPase, Kinase-Glo ATP luminescence, 3 h. inhibition, % at 8 µM. actives 0.42% (n = 220,000). AID 1481; in the data active = inhibition above about 15%;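 also: 0% = DMSO vehicle and 100% = wells lacking enzyme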
G6PDH counter = inhibits Leuconostoc G6PDH, flagging false hits in G6PDH-based assays | Purified L. mesenteroides G6PDH, diaphorase/resazurin coupled fluorescence, 45 min | inhibition, % at 5 µM | AID 1020 | actives 0.12% (n = 200,000); in the data active = inhibition above about 50%
HDAC3 inhib = blocks human histone deacetylase 3 | O15379 | recombinant HDAC3, fluorogenic peptide/trypsin coupled, fluorescence | inhibition, % at 8.3 µM | actives 0.15% (n = 320,000) | AID 2718; in the data active = inhibition above about 26%, passing the limit was not always enough
UBC9 SUMO inh = blocks human SUMOylation mediated by UBC9; AID 2006; inhibition, % at 35 µM; HTRF SUMOylation assay, SAE1/SAE2 + UBC9, in vitro; actives 0.36% (n = 290,000); in the data active = inhibition above about 50%, passing the limit was not always enough
* hit, by the source's call; nt = no result given.

SMILES	PHOSPHO1 inh	M18AAP inhibitor	p97 ATPase inh	G6PDH counter	HDAC3 inhib	UBC9 SUMO inh
CCn1c(=O)n(CC)c2cc(N3CCCC3)c(NC(=O)c3ccc(C)c([N+](=O)[O-])c3)cc21	2.8	29.2*	nt	nt	4.1	6.0
Cc1ccc(OC(=O)CCC(=O)Nc2ccc(C(N)=O)cc2)cc1	nt	nt	nt	nt	-3.2	nt
CC(=O)N(c1ccc2oc(=O)sc2c1)S(=O)(=O)c1ccccc1	52.6	28.6*	5.0	6.2	5.3	-17.0
NC(=O)c1ccc(NC(=O)CN2CCN(C(=O)c3ccco3)CC2)cc1	22.3	-4.2	nt	nt	1.6	14.4
CCOc1ccc(CN2CCN(Cc3cccn3-c3ncccn3)CC2CCO)cc1 (configuration not stated)	26.9	-3.5	-1.3	8.7	-8.9	1.0
COc1ccc(C(CNC(=O)C(C)Oc2ccc(Br)cc2)N2CCCCC2)cc1 (configuration not stated)	nt	nt	nt	nt	-2.7	nt
CCOC(=O)C1(Cc2ccccc2)CCCN(CCCn2cccn2)C1 (configuration not stated)	64.2*	-7.8	-2.7	6.6	-8.5	1.0
O=C(c1ncn[nH]1)N1CCN(c2nc(-c3ccccc3)cs2)CC1	99.4*	2.1	-1.6	-2.1	-1.5	-2.3
COc1ccc(CCc2nnc(CCC(=O)N(C)Cc3ccncc3C)o2)cc1	64.2*	-6.5	-0.9	4.2	5.5	1.8
Cc1cc(C)n2nc(-c3ccccc3)c(-c3ccccc3)c2n1	18.9	-6.1	nt	nt	-5.6	9.8
CCOC(=O)CC1C(=O)NCCN1S(=O)(=O)c1ccc(NC(C)=O)cc1 (configuration not stated)	38.3	28.4*	nt	nt	-2.1	14.3
O=C(COC(=O)c1n[nH]c2ccccc12)c1cccc(Br)c1	60.6*	0.7	nt	nt	6.3	-2.0
CCCc1cc(C(=O)N/N=C/c2cccn2C)cs1	7.7	-0.6	nt	nt	7.5	13.2
Cc1ccc2nc(C)cc(C(=O)OCC(=O)Nc3cccnc3Cl)c2c1	60.9*	1.0	4.5	-3.0	-0.1	15.1
COc1ccc(C(=O)n2nc(-c3ccccc3)nc2N)cc1OC	-15.6	4.2	5.5	-1.9	61.7*	-12.5
O=C1/C(=C/c2ccc(Cl)cc2)SC(=S)N1CCC(=O)N1CCCCC1CCO (configuration not stated)	-0.7	2.0	nt	nt	1.3	12.8
O=C(c1ccco1)N1CCN(Cc2nc(Cc3ccccc3)no2)CC1	60.1*	-5.0	6.4	8.7	-1.5	5.4
Cc1occc1C(=O)NNC(=O)Nc1ccc(F)cc1F	-1.8	30.1*	4.6	14.9	0.7	-7.4
CN(C)C(=S)SCC(=O)Nc1cccc(C(F)(F)F)c1	67.3*	-9.8	3.2	0.1	7.7	-11.9
Cc1ncc([N+](=O)[O-])n1CC(=O)N/N=C/c1ccccc1F	67.7*	-6.2	-2.4	5.6	-5.0	4.2
CC(CCc1ccccc1)NC(=O)/C=C/c1ccccc1 (configuration not stated)	63.9*	8.3	0.1	7.2	4.3	12.3
O=C(O)CCCN1C(=O)/C(=C\c2ccccc2OCc2ccccc2)SC1=S	9.6	-3.1	nt	nt	4.0	16.7
COc1ccc(S(=O)(=O)N2CCOCC2)cc1NC(=O)CSc1n[nH]c(C(C)C)n1	62.9*	5.9	3.9	-2.0	-2.7	7.5
O=C1CC(c2ccccc2)Cc2nc3nc(C(F)(F)F)nn3cc21 (configuration not stated)	8.3	-1.6	0.1	7.4	-2.1	47.0
OCCCc1n[nH]c(=S)n1-c1ccccc1	32.4	22.4	4.7	11.1	9.2	10.1
SMILES	PHOSPHO1 inh	M18AAP inhibitor	p97 ATPase inh	G6PDH counter	HDAC3 inhib	UBC9 SUMO inh
CC1=C(C)CC2C(C1)C(=O)c1ccc(Br)cc1S2(=O)=O (configuration not stated)	nt	nt	nt	nt	-0.1	nt
O=C(Cc1cccc2ccccc12)N/N=C/c1ccc(Sc2cccc3cccnc23)o1	80.2*	6.1	6.4	4.2	4.8	1.0
CCCCc1ccc(N/C(N)=N/c2nc(C)cc(C)n2)cc1	18.9	2.5	7.2	nt	2.2	-0.5
O=C(NCc1ccc2c(c1)CCO2)Nc1ccccc1	-5.5	-5.2	7.2	nt	-11.4	0.2
CCOc1ccc(N=c2scc(-c3ccc(OC)cc3)n2CCO)cc1	-35.3	8.6	0.9	12.0	2.6	0.0
Cc1cc(C(=O)NC2CCCc3c2cnn3-c2ccc(C(C)(C)C)cc2)n[nH]1 (configuration not stated)	44.5	4.2	nt	nt	-4.0	-18.2
O=C(CSc1ccccn1)N1CCN(c2cccc(Cl)c2)CC1	82.6*	6.5	0.3	11.9	-1.4	-6.3

Bioassay records from PubChem.
